Source: PubChem BioAssay
This is one part of a sample in which hits are shown more often than they occur.
mcGAS MS inh – inhibitors of mouse cGAS. Q8C6L5. recombinant mouse cGAS, cGAMP by RapidFire MS. inhibition, % at 12.5 µM. hit rate 0.18% among 130,000;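 active means inhibition of cGAS enzyme activity at or above 60%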;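 further: enzyme stimulated by 45 bp dsDNA with ATP and GTP substrates; cGAMP share of summed cGAMP plus half ATP and half GTP signals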
Target sequence (Q8C6L5 whole entry, looked up): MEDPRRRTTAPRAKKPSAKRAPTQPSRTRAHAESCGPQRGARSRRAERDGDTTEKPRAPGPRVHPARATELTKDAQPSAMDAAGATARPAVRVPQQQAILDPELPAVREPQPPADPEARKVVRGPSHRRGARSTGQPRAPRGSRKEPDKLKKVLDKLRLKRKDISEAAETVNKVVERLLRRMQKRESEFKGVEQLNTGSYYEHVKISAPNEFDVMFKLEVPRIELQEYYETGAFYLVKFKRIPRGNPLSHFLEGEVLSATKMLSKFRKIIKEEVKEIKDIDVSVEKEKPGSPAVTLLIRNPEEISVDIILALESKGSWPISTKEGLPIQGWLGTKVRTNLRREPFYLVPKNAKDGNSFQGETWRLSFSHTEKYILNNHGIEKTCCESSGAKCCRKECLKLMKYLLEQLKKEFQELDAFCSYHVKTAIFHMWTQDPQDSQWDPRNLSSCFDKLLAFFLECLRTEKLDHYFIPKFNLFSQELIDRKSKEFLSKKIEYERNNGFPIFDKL
* hit, by the source's call; ! = repeats disagree.

SMILES | mcGAS MS inh
NC(=O)c1ccc(OCC(=O)N2CCCC2C2CCCCC2)cc1 (configuration not stated) | -9.9
O=c1cc(CSc2nnc3n2CCCCC3)c2c(ccc3ccccc32)o1 | 11.1
CCc1nc2c3ccccc3ncn2n1 | -8.1
CCCNC(=O)C1(C)CCN(CCC(=O)c2ccc(Br)cc2)C1 (configuration not stated) | 64.0*
NC(=O)c1c(NC(=O)CN2CCOCC2)sc2c1CCC2 | -7.9
O=C(c1cc2n(n1)CCN(C(=O)c1cccc(=O)[nH]1)C2)N1CCCC1 | -5.3
CCC(=O)O[C@H]1[C@H](O[C@@H]2[C@@H](C)[C@H](O[C@H]3C[C@@](C)(OC)[C@@H](O)[C@H](C)O3)[C@@H](C)C(=O)O[C@H](CC)[C@@](C)(O)[C@H](O)[C@@H](C)C(=O)[C@H](C)C[C@@]2(C)O)O[C@H](C)C[C@@H]1N(C)C | -0.2
Cc1nc(NC(=O)NC2CCN(C3CCOC3)CC2)sc1C (configuration not stated) | -3.7
NCc1ccsc1-c1ccccc1 | -3.7
COc1cc(CSc2nnnn2-c2ccccc2)ccc1OC(F)F | -0.4
NC(=O)c1c(NC(=O)CSCC(=O)O)sc2c1CCCC2 | -3.2
O=C(OC[C@H]1O[C@H](OC(=O)c2cc(O)c(O)c(OC(=O)c3cc(O)c(O)c(O)c3)c2)[C@H](OC(=O)c2cc(O)c(O)c(OC(=O)c3cc(O)c(O)c(O)c3)c2)[C@@H](OC(=O)c2cc(O)c(O)c(OC(=O)c3cc(O)c(O)c(O)c3)c2)[C@@H]1OC(=O)c1cc(O)c(O)c(OC(=O)c2cc(O)c(O)c(O)c2)c1)c1cc(O)c(O)c(OC(=O)c2cc(O)c(O)c(O)c2)c1 | 95.9*
CCOC(=O)C1(CCOc2ccccc2)CCN(Cc2nc3ccccc3s2)CC1 | -6.4
O=c1c(O)c(-c2ccccc2)[nH]c2ccccc12 | -10.2
CC(C)c1nc(NC(=O)CS(=O)(=O)C2CCCC2)n(C)n1 | -2.5
O=C(Nc1nncs1)c1cn(-c2ccccc2Br)nn1 | 70.5*
Cn1nnnc1SCCNC(=O)CN1CCOc2ccccc2C1 | -15.7
COc1cc(C=NNP2(=O)C=C(c3ccccc3)OC(c3ccccc3)=C2)ccc1O | -7.2
CC(C)(C)C1=NC(=Cc2ccc(Br)cc2)C(=O)O1 | -10.3
CN1CCC(N(Cc2ccccc2)C(=O)Nc2ccc(NC(=O)C3CC3)cc2)CC1 | -10.0
COc1ccc(Cl)cc1CN1C(=O)CON=C1c1ccc(C)cc1 | 63.2*
C[C@H](NC(=O)OCc1ccccc1)C(=O)N1CCCCC1c1cccnc1 (some centres not stated) | 19.0
COc1ccc(Cl)cc1CN1C(=O)CON=C1c1ncccc1C | -2.0
CN1CCN(C2=NC(C(=O)Nc3ccccc3)CC(=O)N2)CC1 (configuration not stated) | 69.8*
COc1cc(F)ccc1-c1ncccc1NC(=O)C(C)C | -16.1
CC(=O)C1(C)N(O)C(C)(C)C(c2ccc(Cl)cc2)=[N+]1[O-] (configuration not stated) | -0.7
